According to PubChem BioAssay AID504451 (NMMLSC, 2011):
The whole screen tested about 2,000 compounds, of which about 80 (4%) were called active. The list is a sample of the results. Values without a mark were called inactive.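 How the source made its calls: active means aptamer displacement above 40%, near three times the noise of non-fluorescent compounds, on plates passing quality checks; inactive means the rest.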

Target: Beta-adrenergic receptor kinase 1 (Homo sapiens) (UniProt P25098)
Test: RNA aptamer-GRK2 binding blockers – biochemical, cherry pick 1, bead flow cytometry, confirmation (AID 504451);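 further: negative values mostly reflect intrinsic compound fluorescence rather than true enhancement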
Settings: bead-bound GRK2, FAM-aptamer displacement, at 10 µM, stronger effect = higher value

Sequence of Beta-adrenergic receptor kinase 1 (Homo sapiens) (P25098 whole entry, looked up): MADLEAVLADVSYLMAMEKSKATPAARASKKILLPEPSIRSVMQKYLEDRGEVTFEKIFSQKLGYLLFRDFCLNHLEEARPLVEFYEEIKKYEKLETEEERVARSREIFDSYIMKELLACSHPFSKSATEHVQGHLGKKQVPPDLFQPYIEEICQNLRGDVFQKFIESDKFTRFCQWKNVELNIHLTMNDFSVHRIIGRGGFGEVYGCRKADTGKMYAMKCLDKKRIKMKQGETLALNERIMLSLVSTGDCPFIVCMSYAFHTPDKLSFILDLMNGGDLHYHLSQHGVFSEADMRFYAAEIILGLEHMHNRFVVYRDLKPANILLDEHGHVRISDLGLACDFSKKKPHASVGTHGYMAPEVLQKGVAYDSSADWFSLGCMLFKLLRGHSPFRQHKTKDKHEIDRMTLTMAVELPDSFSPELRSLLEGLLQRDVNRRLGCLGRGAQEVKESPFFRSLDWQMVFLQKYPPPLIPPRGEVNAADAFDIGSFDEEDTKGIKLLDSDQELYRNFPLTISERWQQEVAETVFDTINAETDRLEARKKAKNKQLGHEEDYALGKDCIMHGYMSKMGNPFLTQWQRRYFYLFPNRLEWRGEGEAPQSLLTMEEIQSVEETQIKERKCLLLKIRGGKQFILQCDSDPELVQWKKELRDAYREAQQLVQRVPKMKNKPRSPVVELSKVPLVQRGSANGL

Structure (SMILES) | aptamer displacement
Cc1csc(=O)n1CC(=O)OCC(=O)N(CC(C)C)c1c(N)n(Cc2ccccc2)c(=O)[nH]c1=O | -4.19%
O=C(NCC12CC3CC(C1)CC(CNC(=O)N1CCCC1)(C3)C2)N1CCCC1 | -0.31%
COc1cc(C(=O)OCC(=O)N(CC(C)C)C2CCS(=O)(=O)C2)ccc1OCC(C)C (configuration not stated) | -1.87%
Cc1nc(Nc2ccccc2F)c2nnn(Cc3ccccc3Cl)c2n1 | 0.75%
Cc1cc(/C=C2\SC(=O)N(C)C2=O)c(C)n1-c1cccc(C(=O)O)c1 | 10.9%
COc1ccc(Cl)cc1NC(=O)CCS(=O)(=O)c1cc2c(cc1C)NC(=O)CO2 | 1.91%
CCN1/C(=C/c2ccc3ccc(C)cc3[n+]2CC)Sc2ccccc21 | 65.9% (active)
NC(=O)C1CCN(C(=O)c2ccc3c(=O)n(Cc4cccc(Br)c4)c(=S)[nH]c3c2)CC1 | 2.04%
CN/C(=C\[N+](=O)[O-])NCCSCc1csc(CN(C)C)n1 | 1.33%
C/C(=N\OCC(=O)O)c1ccc(Cl)cc1 | -4.26%
COc1ccc(Nc2cc(Sc3ccc(OC)cc3)ncn2)cc1 | -1.93%
COCCn1c(C)cc(C(=O)CN2c3cccc4cccc(c34)S2(=O)=O)c1C | 5.59%
O=C(CCS(=O)(=O)c1ccc(Br)cc1)NCCc1ccc(Cl)cc1 | 28%
COCCCNC(=O)CNC(=O)c1nn(-c2ccc(OC)cc2)c(=O)c2ccccc12 | -4.54%
CC(C)CN(C(=O)c1cccc(S(=O)(=O)N2CCCCC2)c1)C1CCS(=O)(=O)C1 (configuration not stated) | 0.16%
Cc1ccccc1-c1nnn(CC(=O)c2ccc(S(=O)(=O)N3CCCC3)cc2)n1 | -1.24%
Cn1c(=O)[nH]c(=O)c2c1nc(N1CCN(C(c3ccccc3)c3ccccc3)CC1)n2CCO | -8.5%
O=C(NNc1ncnc2c1cnn2-c1ccccc1)c1ccco1 | -5.21%
Cc1cccc(NC(=O)C2CCCN(C(=O)NCc3ccccc3)C2)c1C (configuration not stated) | -2.02%

Structure (SMILES) | aptamer displacement
COc1ccc(-n2nc(C(=O)NCC(=O)N3CCCCCC3)c3ccccc3c2=O)cc1Cl | -1.64%
CC(C)Cn1c(CN(Cc2ccccc2)Cc2ccccc2)nc2c1c(=O)n(C)c(=O)n2C | 0.47%
O=S(=O)(Nc1ccc(-c2ccc(N3CCOCC3)nn2)cc1)c1cc(Cl)ccc1Cl | 1.37%
COc1ccc(N2CCN(C(CNS(=O)(=O)c3ccc(C)cc3)c3ccccc3)CC2)cc1 (configuration not stated) | -2.82%
CN(CC(=O)Nc1ccc(N2CCOCC2)cc1)CC(=O)Nc1ccccc1[N+](=O)[O-] | -1.83%
CC(=O)N1CC[n+]2c(-c3ccc([N+](=O)[O-])cc3)csc21 | -2.74%
CCOC(=O)C(C)n1cnc2scc(-c3ccc(C)c(C)c3)c2c1=O (configuration not stated) | 0.17%
O=C(Oc1ccc(Br)cc1)c1cccnc1 | -1.31%
C/C(=N\Nc1nc2ccccc2[nH]1)c1cccs1 | -0.6%
CC(NC(=O)C1CCCN(S(=O)(=O)c2ccc(-n3cnnn3)cc2)C1)c1ccc(F)cc1 (configuration not stated) | 1.56%
Cc1cc2cc(CNC(=O)c3cccs3)ccc2[nH]1 | 11.7%
COc1cccc(CN(C)CC(=O)Nc2sc3c(c2C#N)CCC3)c1 | -0.98%
O=C(NCc1ccccc1Cl)c1ccc2c(=O)n(CC3CCCO3)c(=S)[nH]c2c1 (configuration not stated) | -1.07%
CSc1ccc(/C=C2\NC(=O)NC2=O)cc1 | -11.5%
O=C(COc1ccccc1)NCCc1nc2ccccc2[nH]1 | 22.4%
Cc1nn(Cc2ccc(F)cc2)c(C)c1NC(=O)c1noc2c1CCc1ccccc1-2 | 12.1%
Cc1ccc(S(=O)(=O)CCC(=O)Nc2nnc(CC(C)C)s2)cc1 | 2.47%
CSc1nc2ccccc2c(=O)n1Cc1ccc(F)cc1 | 1.65%
O=C(CCNC(=O)c1ccccc1)NN=Cc1ccc(Br)o1 | 8.12%

Structure (SMILES) | aptamer displacement
Cc1ccc(C(CNC(=O)Nc2cccc(C)c2)N2CCN(C)CC2)cc1 (configuration not stated) | -1.91%
CCOC(=O)C1CCCN(Cc2nc(N)nc(Nc3ccc(C)cc3)n2)C1 (configuration not stated) | 0.86%
CN(Cc1ccccc1)C(=O)c1cccc(C(=O)N(C)Cc2ccccc2)c1 | -0.51%
Cc1ccc(N2C(=O)C3N=NN(CC(=O)N4N=C(c5cccc6ccccc56)CC4c4ccccc4)C3C2=O)cc1 (configuration not stated) | -6.3%
O=C(NC(=O)c1cc(OCC(F)(F)F)ccc1OCC(F)(F)F)Nc1ccccc1 | 2.33%
COc1ccc(C(=O)NCCNc2ccc([N+](=O)[O-])cn2)cc1 | -0.48%
Cn1c(=O)c2c(nc(N3CCOCC3)n2CCNC2=NCCC2)n(C)c1=O | 5.84%
O=C(c1cc2cc(F)ccc2[nH]1)N1CCN(c2ccc(F)cc2)CC1 | -3.05%
OC(CN=c1sc2ccccc2n1CC(O)COc1ccccc1)COc1ccccc1 (configuration not stated) | 1.11%
O=c1[nH]c(SCc2ccccc2)nnc1-c1ccccc1 | -4.45%
COC(=O)c1ccc(C)c(NC(=O)C2CC(=O)N(C3CCCC(C)C3C)C2)c1 (configuration not stated) | -1.41%
Cc1ccc(-c2nn(-c3ccccc3)cc2/C=C2\SC(=S)N(CCCCCC(=O)O)C2=O)o1 | -4.86%
O=C(Nc1ccc(-c2nnc(-c3ccccc3)o2)cc1)c1ccc(Br)o1 | 0.23%
COc1ccc(NC(=O)CN(C)C(=O)c2cc(-c3ccc(C)o3)nc3ccccc23)cc1 | 1.02%
O=C(Nc1nnc(-c2ccccc2)o1)c1cccc(S(=O)(=O)N2CCOCC2)c1 | -3.8%
CCOC(=O)c1sc2nc(CSc3ccccc3)[nH]c(=O)c2c1C | -0.46%
CCN1C(=O)[C@H]2[C@@H](c3ccc(-c4ccc(OC)cc4)cc3)N[C@@](Cc3ccccc3)(C(=O)OC)[C@H]2C1=O | -7.18%
O=C(COC(=O)c1ccc(F)cc1F)Nc1ncccn1 | 39.1%
O=C1C2N=NN(CC(=O)N3N=C(c4cccc5ccccc45)CC3c3ccccc3)C2C(=O)N1c1ccccc1 (configuration not stated) | 0.13%
